{"source": "the supplement of paper PMC8371130", "note": "Where a name gives a salt, the structure may show the parent alone.", "data": [{"system": "HL-1", "assay": "relative cell viability (CellTiter-Glo) vs DMSO control (% of DMSO control); higher = more viable cells", "details": "oxygen condition: hypoxia 48 h (1% O2) + reoxygenation 24 h; 1000 nM", "procedure,_shortened": "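Cell viability, normalised to vehicle-treated control cells, was read by CellTiter-Glo luminescence. For this, HL-1 mouse atrial cardiomyocytes were plated at 1000 cells per well in 384-well plates alongside compounds at 40, 200, 1000 or 5000 nM in 0.01% DMSO. After a day, plates either spent 48 h in a hypoxic workstation at 1% O2 and then 24 h reoxygenating in a normal incubator, or remained in normoxia for the same period.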", "values": [{"smiles": "O=C(CCCN1CC=C(n2c(=O)[nH]c3ccccc32)CC1)c1ccc(F)cc1", "note": "[Droperidol]", "relative cell viability": 105}, {"smiles": "Cc1ccc(C)c(OCCCC(C)(C)C(=O)O)c1", "note": "[Gemfibrozil]", "relative cell viability": 101}, {"smiles": "CC(C)[C@H](N)C(=O)OCC(CO)OCn1cnc2c(=O)nc(N)[nH]c21", "note": "(stereo partly drawn) [valganciclovir hydrochloride]", "relative cell viability": 107}, {"smiles": "CCCCCN(C)CCC(O)(P(=O)(O)O)P(=O)(O)O", "note": "[Ibandronate sodium]", "relative cell viability": 93.1}, {"smiles": "CN(C)CCC(c1ccccc1)c1ccccn1", "note": "(stereo not drawn) [Pheniramine Maleate]", "relative cell viability": 104}, {"smiles": "O=C1c2c(O)ccc(O)c2C(=O)c2c(NCCNCCO)ccc(NCCNCCO)c21", "note": "[Mitoxantrone Hydrochloride]", "relative cell viability": 5.93}, {"smiles": "CCN(CC)CCNC(=O)c1c(C)[nH]c(/C=C2\\C(=O)Nc3ccc(F)cc32)c1C", "note": "[Sunitinib Malate]", "relative cell viability": 107}, {"smiles": "CCCc1nn(C)c2c(=O)[nH]c(-c3cc(S(=O)(=O)N4CCN(C)CC4)ccc3OCC)nc12", "note": "[Sildenafil citrate]", "relative cell viability": 105}, {"smiles": "CCCCOc1ccc(OCCCN2CCOCC2)cc1", "note": "[Pramoxine HCl]", "relative cell viability": 110}, {"smiles": "COc1ccc(CN2CCN(C(c3ccc(F)cc3)c3ccc(F)cc3)CC2)c(OC)c1OC", "note": "[Lomerizine HCl]", "relative cell viability": 108}, {"smiles": "COc1ccc(-c2nc3cc(C4=NNC(=O)CC4C)ccc3[nH]2)cc1", "note": "(stereo not drawn) [Pimobendan]", "relative cell viability": 99.1}, {"smiles": "NS(=O)(=O)c1cc2c(cc1Cl)N=C(CSCc1ccccc1)NS2(=O)=O", "note": "[Benzthiazide]", "relative cell viability": 99.3}, {"smiles": "CNC[C@@H](O)c1ccc(O)c(O)c1", "note": "[L-Adrenaline]", "relative cell viability": 100}]}]}
